According to the supplement of paper PMC4166925:
± gives the standard deviation of the averaged measurements. In all, about 33,000 sequences were measured (“E-score (dimensionless, -0.5 to 0.5)”: median about -0.049, highest 2% from about 0.37 on). The sample holds the highest values, similar sequences and a random draw of the others, so the mix is not that of the screen.

What follows are sequences tested on T1, PmTbr T-box DNA-binding domain (GST fusion) (assay: PBM E-score of 8-mer (E-score (dimensionless, -0.5 to 0.5)); Tbr is Tbrain of the sea star Patiria miniata (Pm) or the sea urchin Strongylocentrotus purpuratus (Sp); higher = stronger binding preference). Settings: the construct has about 5 more residues each side.
T1 sequence: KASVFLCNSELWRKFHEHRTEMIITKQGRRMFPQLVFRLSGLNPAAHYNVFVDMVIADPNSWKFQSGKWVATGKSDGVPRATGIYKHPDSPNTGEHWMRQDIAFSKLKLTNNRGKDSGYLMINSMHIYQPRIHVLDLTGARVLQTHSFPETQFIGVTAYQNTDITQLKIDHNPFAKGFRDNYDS
Experimental: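 Universal protein-binding microarray (Agilent AMADID 016060, 60-bp probes with a 35-bp variable region) incubated with 200 nM GST-fused Patiria miniata Tbr T-box DNA-binding domain (residues 272-466) in PBS pH 7.5. Scored for every ungapped 8-mer (given with its reverse complement) by the Universal PBM Analysis Suite as E-score (modified Wilcoxon-Mann-Whitney enrichment, range -0.5 to 0.5; >0.45 counts as bound) and Z-score of median probe intensity. Two replicate arrays (datasets 1 and 2).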
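Note: 200 nM protein in PBS on universal arrays averaged over duplicate arrays.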

Sequence	PBM E-score of 8-mer
ACTGACAC	0.379 ± 0.012
CGTCACAG	0.243 ± 0.014
GGAAACCA	-0.1389 ± 0.00081
CAAGTGGC	0.268 ± 0.028
AACTGTGG	0.00267 ± 0.0079
AGAACCCT	-0.229 ± 0.014
TCGATTCA	0.0262 ± 0.015
GACTACCA	-0.0358 ± 0.082
GAGGTGAC	0.4496 ± 0.0027
ACTACCTC	-0.248 ± 0.022
AAAGGTGA	0.398 ± 0.025
AACACGTT	0.386 ± 0.014
AGTCACCC	-0.0493 ± 0.13
AGGTGAAA	0.347 ± 0.022
AGTTGTCA	0.4064 ± 0.0017
CTCCCGTA	-0.1898 ± 0.001
ACTCCTTC	0.0419 ± 0.014
ACTCACAC	0.4612 ± 0.00083
CTCATTGC	-0.166 ± 0.087
GTACCTAC	-0.272 ± 0.061
AACACCGC	0.287 ± 0.0081
ACGATCTG	0.189 ± 0.015
GGTGGGCA	0.0512 ± 0.038
GTGTTACA	0.386 ± 0.013
TTGAGCAA	-0.0163 ± 0.022

Sequence	PBM E-score of 8-mer
TAACCTCA	-0.152 ± 0.0019
TCTGGAAA	-0.131 ± 0.019
CGAAAGCC	-0.0801 ± 0.046
ATGGGTAC	-0.173 ± 0.035
AATTGGAA	-0.0872 ± 0.056
GGCTGGAA	-0.127 ± 0.064
CCTTTGGC	0.0109 ± 0.046
AAGGACTT	-0.228 ± 0.067
AGCACCTG	0.415 ± 0.0079
AAGTGACC	0.185 ± 0.041
CAGGTGAC	0.4485 ± 0.0027
GGATACCC	-0.327 ± 0.049
ACATGGTG	0.243 ± 0.0055
CGGTGTTA	0.37 ± 0.0083
ATGCGACA	0.3323 ± 0.0011
AAGTGTGA	0.48967 ± 0.00029
CACCTCGC	0.458 ± 0.0073
AAGAGGTG	0.4261 ± 0.00096
AGTTGTCG	0.309 ± 0.0099
ATTTCGCA	0.378 ± 0.0045
AACTGGAG	-0.0661 ± 0.0033
GATGCGAA	0.186 ± 0.038
TAGTGTGA	0.446 ± 0.0044
ACAATCTA	-0.0816 ± 0.0069
GAGGCCTA	-0.176 ± 0.014

Sequence	PBM E-score of 8-mer
ATGAGAAA	-0.182 ± 0.17
CTTAAGAC	-0.218 ± 0.055
GACACCTA	0.48906 ± 2.8e-05
AGGCGTAG	0.0703 ± 0.0097
CACCTATC	0.399 ± 0.0088
AGACCACT	-0.234 ± 0.093
CTGGCGAC	0.124 ± 0.059
GCTGTTAA	0.199 ± 0.089
CCGGAGAA	-0.00469 ± 0.1
TCGCACCA	0.44 ± 0.0079
GATAACAA	0.212 ± 0.042
ACGCAGTA	-0.0663 ± 0.018
GTGCTAAA	0.435 ± 0.007
GCATCAAC	0.0651 ± 0.026
ATCGAAAC	-0.0958 ± 0.024
CGCGTCAA	0.308 ± 0.0074
AGATAAAT	-0.223 ± 0.057
GGCACCTA	0.412 ± 0.006
ATGTGCTC	-0.297 ± 0.012
ACAAGAGG	-0.108 ± 0.048
GATACAGA	-0.189 ± 0.0045
AATGTGTA	0.226 ± 0.029
ATGGTGCC	0.193 ± 0.051
ACACCCGC	0.376 ± 0.011
GACACCCA	0.388 ± 0.032

Sequence	PBM E-score of 8-mer
CCCAGAAC	-0.157 ± 0.065
TATTCGGA	-0.32 ± 0.033
CCTCACAG	0.127 ± 0.049
CTGCTAAC	0.318 ± 0.029
GGAGGTGA	0.4036 ± 0.0026
CCTGGAAA	-0.133 ± 0.014
CGTTAACA	0.372 ± 0.044
GAGTTACA	0.0401 ± 0.024
AGTGTGAG	0.4585 ± 0.0031
AGCGTGAT	0.207 ± 0.025
CCGCTAGA	0.0332 ± 0.029
ATCTACCG	-0.157 ± 0.067
CCACTCCG	-0.01631 ± 0.00014
CGCTTCAA	0.0949 ± 0.078
CGAAGCCG	0.155 ± 0.06
AATTGGTC	-0.139 ± 0.051
TAGGCCAA	-0.298 ± 0.065
TACCTTGA	0.00793 ± 0.011
CTTACACA	0.277 ± 0.012
GCTGCGAC	0.137 ± 0.0089
CGGGGTTA	-0.195 ± 0.071
CGTGCGAG	0.358 ± 0.018
ATAGGCCC	-0.141 ± 0.098
ATTAACAC	0.449 ± 0.0075
GTTCCGGA	-0.29 ± 0.027

Sequence	PBM E-score of 8-mer
GTTGTTGA	0.245 ± 0.029
GACCTTGA	-0.166 ± 0.025
GGTTCACA	0.372 ± 0.0038
TCGGACAA	-0.0104 ± 0.018
CACTTAAA	0.158 ± 0.01
GAGGTGTA	0.44018 ± 0.00028
ACCCCTCT	-0.0694 ± 0.019
CTTAACAA	0.201 ± 0.041
GGCATTAA	-0.146 ± 0.0047
CTAGGTTC	-0.0841 ± 0.0095
CCGAAGTA	-0.302 ± 0.021
GACACAGC	0.1102 ± 0.00023
ATGACACG	0.312 ± 0.017
CCCTTGGA	-0.13 ± 0.033
GCGGTGCC	0.0932 ± 0.011
AGTGGAAT	-0.0212 ± 0.05
ATGTGAGG	0.215 ± 0.026
CTACCAGA	-0.1381 ± 0.0011
TCTAAGAA	-0.239 ± 0.028
CCTAGTTC	-0.072 ± 0.0041
GTAGGAAA	-0.0915 ± 0.041
GGAGAGGA	-0.1 ± 0.0036
AACCTGAG	0.0264 ± 0.17
ATTGCGCG	0.0393 ± 0.076
GACCACCA	-0.142 ± 0.031

Sequence	PBM E-score of 8-mer
ACGAAGTG	0.291 ± 0.018
CGTTAACG	0.266 ± 0.015
AAGGTGGA	-0.0394 ± 0.074
ACTTTTTC	0.124 ± 0.02
ACTAACAC	0.412 ± 0.007
AACAATAT	0.00943 ± 0.055
GTCAAACA	-0.0272 ± 0.074
GACGCGTA	0.0611 ± 0.022
GTTGCGAA	0.389 ± 0.015
CTGGGACA	-0.223 ± 0.073
CGGCCCTA	-0.249 ± 0.019
CTGAAACC	-0.0317 ± 0.0024
AAGGTGCA	0.4 ± 0.011
TATGATGA	-0.156 ± 0.037
ATTCTCGG	-0.082 ± 0.071
AGTCACAT	0.11 ± 0.058
GTGAGAAC	0.44 ± 0.0046
CCGCTAAC	0.169 ± 0.038
AACCTAAG	-0.12 ± 0.084
GTGCTAAC	0.453 ± 0.0072
AGGATCAT	-0.151 ± 0.0099
ACCACTCC	0.0476 ± 0.03
GGGTAGGA	-0.205 ± 0.052
ACGTGTCT	0.198 ± 0.0036
AAATTAGC	0.24 ± 0.01

Sequence	PBM E-score of 8-mer
TGAGGGAA	-0.0537 ± 0.066
GCACCCCA	0.242 ± 0.0042
GACTGAGA	-0.181 ± 0.085
GCGGTGTA	-0.136 ± 0.021
CCTCACAA	0.155 ± 0.016
CGCGCATC	0.0691 ± 0.012
CTCTGAGC	-0.0449 ± 0.047
CTGTCTTC	0.0449 ± 0.021
AGGCCCTC	-0.448 ± 0.0054
AAATAGGT	0.0404 ± 0.07
GCAAACCC	-0.0342 ± 0.058
CACGCCAC	0.222 ± 0.04
ACAGATGA	0.00068 ± 0.05
GGGTGTCA	0.472 ± 0.0071
GTACTTAA	-0.16 ± 0.011
CGTAACAC	0.365 ± 0.011
AGGCCCCC	-0.332 ± 0.014
TACACCGA	0.042 ± 0.083
CATCAAGA	-0.245 ± 0.022
ACTCAGAC	0.0474 ± 0.069
AAAGGTGT	0.478 ± 0.0057
CCGTGTCA	0.236 ± 0.0063
